High-throughput results from PubChem BioAssay.
Rows were chosen to be rich in hits. Some 6.7% of all compounds tested hit in one or more screens of this group.
C diff HTS = blocks growth of Clostridium difficile | actives 0.25% (n = 86,000) | Clostridium difficile clinical isolate growth, OD600, 24 h; stronger effect = lower value | growth activity, negative = inhibition, % at 16 µg/mL (by protocol);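 active = mean growth activity at or below -80% and every replicate also at or below -80%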;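 note: 0% = DMSO wells and -100% = levofloxacin 16 µg/mL wells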
Pf Dd2 inh = inhibitors of Plasmodium falciparum Dd2 growth; P. falciparum Dd2 growth, SYBR Green, 72 h; stronger effect = lower value; activity change, % at 10 µM; actives 2.3% (n = 94,000); in the data active = activity change below about -80%
T cruzi growth-1 = T. cruzi proliferation inhibition. T. cruzi beta-gal in NIH3T3, GalScreen luminescence, 90 h. inhibition, % at 8.34 µM. actives 5.9% (n = 77,000);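 active = mean inhibition above about 93%, with at least 55% of replicates each passing it, limit read from the data, passing the limit was not always enough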
T cruzi growth-2 = inhibitors of T. cruzi proliferation. shares compounds with T cruzi growth-1. T. cruzi beta-gal in NIH3T3, GalScreen luminescence, 90 h. inhibition, % at 8.35 µM. actives 72% (n = 5,600). AID 651739;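 active = mean replicate inhibition above about 95% and at least 55% of replicates individually reaching it, limit read from the data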
T cruzi growth-3 = blocks T. cruzi growth in NIH3T3 host cells; shares compounds with T cruzi growth-1; T. cruzi beta-gal in NIH3T3, GalScreen luminescence, 90 h; inhibition, % at 2.09 µM; actives 21% (n = 5,600);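 active = mean inhibition above about 95%, with at least 55% of replicates also reaching it, limit read from the data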;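 note: plate controls were neutral control median for no effect and positive control median for full effect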
NIH3T3 tox = kills mouse NIH/3T3 fibroblasts; shares compounds with T cruzi growth-1; NIH/3T3 viability, CellTiter-Glo ATP luminescence, 90 h; cytotoxicity (signal decrease), % at 8.35 µM; actives 14% (n = 5,600); AID 651742;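 active = mean signal decrease across replicates above about 35% based on untreated-well scatter, with enough replicates individually passing, limit read from the data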;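 note: 0% = median of neutral control wells and 100% = median of positive control wells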
3T3 cytotox 2 = kills mouse NIH/3T3 fibroblasts; actives 56% (n = 5,600); NIH/3T3 viability, CellTiter-Glo ATP luminescence, 90 h; shares compounds with T cruzi growth-1; inhibition, % at 24.9 µM;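 active = mean loss of cell viability signal at or above a set limit, and enough replicates individually reaching it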;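 note: 0% = median of neutral control wells and 100% = median of positive control wells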
The depositor's hits bear a star; ! = a repeat was not active.

Results for Cc1noc(C)c1S(=O)(=O)N(C)C[C@@H]1OCCCC[C@@H](C)Oc2ccc(NC(=O)Nc3cccc4ccccc34)cc2C(=O)N([C@@H](C)CO)C[C@H]1C ?
C diff HTS: -1.4; Pf Dd2 inh: -42.3; T cruzi growth-1: 103.9*; T cruzi growth-2: 84.3; T cruzi growth-3: 54.6; NIH3T3 tox: -14.2; 3T3 cytotox 2: -5.2

Results for CCCC#Cc1ccc([C@@H]2[C@@H](CO)N(C(=O)CN3CCOCC3)[C@H]2C#N)cc1 ?
C diff HTS: 4.3; Pf Dd2 inh: 31.2; T cruzi growth-1: inconclusive

How did CC=Cc1ccc2n(c1=O)C[C@H]1[C@H](CO)[C@@H](C(=O)NCCc3ccccc3)[C@@H]2N1C (mixture of isomers) do in these assays?
C diff HTS: 0.0; Pf Dd2 inh: 9.2; T cruzi growth-1: -22.7

Results for O=C(Nc1ccccc1)N1CCCCN2[C@@H](CO)[C@H](c3ccc(-c4ccccc4F)cc3)[C@@H]2C1 ?
C diff HTS: 54.2; Pf Dd2 inh: -4.0; T cruzi growth-1: 65.8

How did O=C1CSC(c2ccccc2)N1c1ccc(-c2ccccc2)cc1 (centres undefined) do in these assays?
C diff HTS: 0.9

Results for O=C(C[C@H]1CC[C@@H]2[C@H](COC[C@H](O)CN2Cc2ccc3c(c2)OCO3)O1)N1CCOCC1 ?
Pf Dd2 inh: 1.4; T cruzi growth-1: 26.4

How did C[C@H]1CN([C@@H](C)CO)S(=O)(=O)c2ccc(/C=C/c3ccccc3)cc2O[C@H]1CN(C)C(=O)c1ccc2c(c1)OCO2 do in these assays?
C diff HTS: 11.4; Pf Dd2 inh: -71.7; T cruzi growth-1: inconclusive; T cruzi growth-2: 103.0*; T cruzi growth-3: 92.6; NIH3T3 tox: 32.7; 3T3 cytotox 2: inconclusive

How did CCCN(C)C[C@@H]1Oc2cc(C#Cc3ccc(F)cc3)ccc2S(=O)(=O)N([C@@H](C)CO)C[C@H]1C do in these assays?
C diff HTS: 4.3; Pf Dd2 inh: -17.4; T cruzi growth-1: 93.7*; T cruzi growth-2: 104.7*; T cruzi growth-3: 39.8; NIH3T3 tox: 31.4; 3T3 cytotox 2: 106.2*

How did COc1cccc(-c2ccc3c(c2)[C@H]2[C@H](CCN2C(=O)Cc2ccncc2)[C@H](CO)N3)c1 do in these assays?
Pf Dd2 inh: -75.6; T cruzi growth-1: 104.0*; T cruzi growth-2: 94.6; T cruzi growth-3: 61.8; NIH3T3 tox: 4.2; 3T3 cytotox 2: 15.1

What do the screens show for `O=C(C[C@@H]1CC[C@H]2[C@@H](COC[C@H](O)CN2C(=O)c2ccccn2)O1)NC1CCC1`?
C diff HTS: 46.6; Pf Dd2 inh: -2.1

How did CCC(=O)N1CC[C@@H]2[C@H]1c1cc(-c3ccc(C#N)cc3)ccc1N(C)[C@H]2CO do in these assays?
C diff HTS: 0.6; Pf Dd2 inh: 18.4; T cruzi growth-1: 81.0

What do the screens show for `C[C@@H]1CN([C@H](C)CO)C(=O)c2cc(NC(=O)Nc3ccccc3)ccc2O[C@@H](C)CCCCO[C@@H]1CN(C)Cc1ccc2c(c1)OCO2`?
C diff HTS: 19.4; Pf Dd2 inh: -84.4*; T cruzi growth-1: inconclusive; T cruzi growth-2: 86.6; T cruzi growth-3: 92.2; NIH3T3 tox: 93.9*; 3T3 cytotox 2: 103.2*

What do the screens show for `C[C@H]1CN([C@@H](C)CO)S(=O)(=O)c2ccc(-c3cncnc3)cc2O[C@H]1CN(C)C(=O)CC1CC1`?
C diff HTS: -2.2; Pf Dd2 inh: 2.7; T cruzi growth-1: -0.1

How did C[C@@H]1CN([C@@H](C)CO)C(=O)CCCn2cc(nn2)CO[C@H]1CN(C)S(=O)(=O)c1ccc2ccccc2c1 do in these assays?
C diff HTS: -0.5; Pf Dd2 inh: -4.1; T cruzi growth-1: 124.7*!; T cruzi growth-2: 54.6; T cruzi growth-3: 1.4; NIH3T3 tox: -6.2; 3T3 cytotox 2: 6.1

Results for C/C=C/c1ccc2c(c1)O[C@@H](CN(C)C(=O)Nc1ccc(C(F)(F)F)cc1)[C@H](C)CN([C@@H](C)CO)S2(=O)=O ?
C diff HTS: 11.5; Pf Dd2 inh: 4.9; T cruzi growth-1: 108.3*; T cruzi growth-2: 97.4*; T cruzi growth-3: inconclusive; NIH3T3 tox: 26.0; 3T3 cytotox 2: 102.1*

How did COCC#Cc1cnc2c(c1)C(=O)N([C@@H](C)CO)C[C@@H](C)[C@@H](CN(C)S(=O)(=O)c1cn(C)cn1)O2 do in these assays?
C diff HTS: -5.5; Pf Dd2 inh: 34.7; T cruzi growth-1: -19.8

Results for CC(C)NC(=O)N(C)C[C@@H]1Oc2cc(C#CCN(C)C)ccc2S(=O)(=O)N([C@@H](C)CO)C[C@H]1C ?
C diff HTS: -1.9; Pf Dd2 inh: 5.1; T cruzi growth-1: 12.7

How did CN(C)C(=O)C[C@H]1CC[C@H]2[C@@H](COc3ccc(NC(=O)c4cnccn4)cc3C(=O)N2C)O1 do in these assays?
C diff HTS: -1.5; Pf Dd2 inh: -5.1; T cruzi growth-1: 15.6

Results for COc1ccccc1S(=O)(=O)N[C@@H]1CC[C@H](CC(=O)NCc2cccc(F)c2)O[C@@H]1CO ?
Pf Dd2 inh: -3.7; T cruzi growth-1: 1.1

What do the screens show for `CC(C)CC#Cc1ccc2c(c1)O[C@@H](CN(C)Cc1ccc(F)cc1)[C@H](C)CN([C@@H](C)CO)S2(=O)=O`?
C diff HTS: 4.5; Pf Dd2 inh: -33.0; T cruzi growth-1: 36.3

Results for C[C@@H]1CN([C@@H](C)CO)S(=O)(=O)c2ccc(-c3ccccc3)cc2O[C@@H]1CN(C)C ?
Pf Dd2 inh: 17.3

Results for C/C=C/c1ccc2c(c1)O[C@H](CN(C)C(=O)Nc1ccc(F)cc1)[C@@H](C)CN([C@H](C)CO)S2(=O)=O ?
C diff HTS: 9.9; Pf Dd2 inh: -3.4; T cruzi growth-1: 38.6

How did N#C[C@H]1[C@H](c2ccc(C#Cc3ccc(F)cc3)cc2)[C@H](CO)N1C(=O)Cc1ccncc1 do in these assays?
C diff HTS: -13.6; Pf Dd2 inh: -72.6; T cruzi growth-1: inconclusive; T cruzi growth-2: 89.4; T cruzi growth-3: 87.3; NIH3T3 tox: -24.3; 3T3 cytotox 2: inconclusive
